The panel holds about 83,000 compounds, 20% with a hit somewhere; the sample as a whole holds those more often.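 For each line, cells grew in 96-well plates with the test compound present at a single concentration for 48 hours.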 Unmarked numbers belong to inactive results. Activity calls are given as the source filed them. The calls were made as follows: active = growth percent below 10; inactive = the rest.
Experiments:
Assay in all cases: NCI-60 one-dose screen, 48 h (100 = growth as untreated, 0 = no growth, -100 = all killed)
Settings in all cases: 10 µM unless noted
[1] = tested on: SR leukemia
[2] = tested on: RPMI-8226 leukemia
[3] = tested on: OVCAR-8 ovarian
[4] = tested on: OVCAR-5 ovarian
[5] = tested on: OVCAR-4 ovarian
[6] = tested on: SK-OV-3 ovarian
[7] = tested on: IGROV1 ovarian
[8] = tested on: OVCAR-3 ovarian
[9] = tested on: HS 578T breast
[10] = tested on: NCI/ADR-RES ovarian

Row | Structure (SMILES) | growth [1] | growth [2] | growth [3] | growth [4] | growth [5] | growth [6] | growth [7] | growth [8] | growth [9] | growth [10]
1 | NC(=O)c1c(NC(=O)c2ccccc2C(F)(F)F)sc2c1CCC(=O)C2 | 27.2% | -1.93% (active) | 17.3% | 27% | 9.19% (active) | 105% | 31.2% | 12.3% | 32.5% | 14.9%
2 | Cc1[nH]c(C(=O)Nc2ccccc2OCc2cccc(C(=O)N3CCC[C@@H](N)C3)c2)c(Cl)c1Cl | -46.2% (active) | -38.5% (active) | -45.2% (active) | -87.3% (active) | -77.4% (active) | -59.3% (active) | -73.5% (active) | -87.4% (active) | -50.9% (active) | -68.8% (active)
3 | NC(N)=Nc1ccc(Oc2ccc(Nc3ccc(Cl)c(C(F)(F)F)c3)cc2)cc1 | -4.22% (active) | 41.9% | 55.1% | 66.2% | 52.3% | 89.4% | -7.75% (active) | -21.8% (active) | 56.1% | 91.9%
4 | O=S(=O)(NCCCNc1nccc(-n2cnc3ccccc32)n1)c1ccc(C(F)(F)F)cc1 | 75.4% | 69.7% | 82.5% | 96.3% | 66.7% | 92.5% | 98.1% | 96.8% | 78.3% | 81.1%
5 | C#C[C@]1(O)CC[C@H]2[C@@H]3CC=C4c5sc(-c6cccc(O)c6)nc5CC[C@]4(C)[C@H]3CC[C@@]21C | 4.31% (active) | -33% (active) | 9.55% (active) | -35% (active) | -47.4% (active) | -18.2% (active) | -3.36% (active) | -65.3% (active) | -37.7% (active) | -12.5% (active)
6 | NS(=O)(=O)c1ccc(Nc2nc(N/N=C/CCc3ccccc3)nc(Nc3ccccc3)n2)cc1 | 91.5% | 101% | 104% | 103% | 104% | 104% | 106% | 117% | 96.8% | 113%
7 | COc1ccc(-c2nc3ccc(-c4nnc(SCC(=O)Nc5ccc(C(=O)/C=C/c6ccc(Cl)cc6)cc5)o4)cc3[nH]2)cc1 | 68.2% | 79.9% | 105% | 99.4% | 103% | 112% | 87.2% | 113% | 90.6% | 107%
8 | Cc1nc(-c2ccccc2O)ccc1C(=O)N=Nc1c(O)[nH]c2ccc(Br)cc12 | 101% | 87.9% | 97.9% | 101% | 102% | 97.7% | 89.7% | 103% | 91.6% | 99.6%
9 | COc1ccc(NC(=O)CSc2nnc(-c3ccc4nc(-c5ccccc5)[nH]c4c3)o2)cc1 | 91.2% | 79.1% | 101% | 101% | 100% | 108% | 92.9% | 110% | 105% | 101%
10 | CCN(CC)c1ccc2c(c1)Oc1nc(N)c(C#N)c(N)c1C2Sc1ccc(C)cc1 (stereo not given) | -22% (active) | -22.9% (active) | -57.9% (active) | -88.6% (active) | -96.7% (active) | -89.3% (active) | -87.4% (active) | -54% (active) | -18.8% (active) | -17.9% (active)
11 | Nc1ccccc1NC(=O)c1ccc(NC(=O)C/C=C/c2cccnc2)cn1 | 28.2% | -12% (active) | 21.5% | 26% | 32.9% | 29.4% | 16.7% | 22.7% | 24.6% | 19%
12 | N#Cc1cccc(CN2CCC3=C(C2)C(=O)N(Cc2ccc(Cl)cc2)C2=NCCCN23)c1 | 27.6% | 18.7% | 21.5% | 38.7% | 20.8% | 35.9% | 48.2% | 23.3% | 50.5% | 13.4%
13 | O=C(CCC(=O)N1CCOCC1)OCCCCCCSc1ccc([N+](=O)[O-])c2nonc12 | -2.69% (active) | -21.1% (active) | -6.75% (active) | -20.1% (active) | -83.7% (active) | 39.8% | -88.7% (active) | -66.9% (active) | -8.04% (active) | 2.86% (active)
14 | CCN(CC)c1ccc2c(c1)Oc1nc(N)c(C#N)c(N)c1C2Sc1ccc(F)cc1 (stereo not given) | -9.13% (active) | -25.7% (active) | -31.1% (active) | -92.5% (active) | -29.3% (active) | -7.03% (active) | -77.9% (active) | -69.4% (active) | -4.5% (active) | -9.25% (active)
15 | CC1=CC(=O)C2=C(C)CC(OC(=O)CCc3ccccc3)[C@@H]3[C@H](OC(=O)[C@@H]3C)[C@@H]12 (stereo not given in full) | 86.8% | 74.7% | 96.8% | 95.9% | 91.6% | 91.6% | 82.7% | 98.6% | 104% | 98.2%
16 | CCOC(=O)C(=O)CC(=O)N1C(=S)NC(=O)C1CC(C)C (stereo not given) | 112% | 107% | 101% | 98.5% | 102% | 122% | 97.5% | 112% | 111% | 95.3%
17 | CCc1cccc2c3c(sc12)C(c1ccc(Cl)cc1)C(C#N)=C(/N=C/c1ccc(Cl)cc1)O3 (stereo not given) | 13.9% | 8.79% (active) | 28.1% | 32.9% | 79.1% | 55.4% | 28.1% | -14.2% (active) | 8.08% (active) | 5.33% (active)
18 | O=C(NNc1nc2cc(F)ccc2n2c(CN3CC4CNCC4C3)ccc12)c1cnccn1 (stereo not given) | 12.9% | 46.7% | 14.3% | 43.1% | 23.8% | 23.4% | 24.2% | 36.9% | 72.5% | 84.8%
19 | COc1ccc([C@@H]2c3[nH]c4ccccc4c3C[C@H]3C(=O)N(C4CCN(CC5CCCCC5)CC4)CC(=O)N23)c(OC)c1 | 25.9% | 53.6% | 82.2% | 94.1% | 70.5% | 86.2% | 60% | 74.9% | 68.9% | 76.7%
20 | Cc1nn(-c2ccccc2)c2ncnc(N/N=C/c3cccc(O)c3)c12 | 30.8% | 22.7% | 59.2% | 77.1% | 30.2% | 88.4% | 54.9% | 41.5% | 56.9% | 23.3%
21 | NC(N)=Nc1ccc(Oc2cccc(NC(N)=Nc3ccc(Cl)c(C(F)(F)F)c3)c2)cc1 | 7.43% (active) | 41.4% | 66.8% | 48.1% | 62.4% | 54.9% | -10.5% (active) | 30.8% | 35.8% | 95.4%
22 | CNC1CCc2c(sc(NC(=O)c3ccc(C(C)(C)C)cc3)c2C(N)=O)C1 (stereo not given) | 2.87% (active) | -5.86% (active) | 74.6% | 67% | 81.4% | 90.6% | 65.8% | 61.3% | 57.3% | 78.2%
23 | Oc1[nH]c2ccccc2c1Nn1c(N=N/C=c2/ccc3c(c2)C=NN=3)n[nH]c1=S | 84.5% | 91% | 105% | 109% | 84.6% | 106% | 74.6% | 96.8% | 103% | 112%
24 | Cc1cc2nc(C(Cl)Cl)nc(-c3cccs3)n2n1 | 48.3% | -23.4% (active) | 35% | 3.63% (active) | 14.9% | 14.7% | 43.2% | -30.9% (active) | 3.9% (active) | 13.7%
25 | CCOc1ccc(NC2=C(Cl)C(=O)c3nc(C)ccc3C2=O)cc1 | -27.4% (active) | -19.3% (active) | 1.03% (active) | 54.8% | -97.5% (active) | 79.8% | -82.4% (active) | -97.2% (active) | 49% | -15.6% (active)
26 | CC(C)(C)c1ccc(C(=O)Nc2nc3ccc(O)cc3s2)cc1 | 24.7% | 22.1% | 30.6% | 69.6% | 46.3% | 78.6% | 47.7% | 57.6% | 77.3% | 40.9%
